Experimental data taken from PubChem BioAssay (Tox21).
Inconclusive results are not listed. Entries that show only a call come without a potency. The source made the active and inactive calls. Calls come from the whole dose curve; as a rule, active = well fitted cell-killing curve with a large enough effect in the repeat runs; inconclusive = weak or mixed curves, or effect the other way; inactive = flat fitted curve, though single readings scatter.

Test: cAMP Responsive Elements (CRE) small molecule antagonists, cell-based qHTS assay: qHTS cell viability counter screen (AID 2060913); note: nearly all actives have a fitted effect of over 40% in size
Settings: CRE-bla HEK293T viability, CellTiter-Glo luminescence, 5 h; series mostly up to 92.4 µM
Method in brief: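 Steps: cells plated and held 18 hrs at 37 C/5% CO2; compounds and NKH477 (0.25 uM final) added; 3 hrs incubation; reporter substrate read; CellTiter-Glo added to measure cytotoxicity by luminescence.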
Potency is the fitted concentration of half-maximal effect.

Compound	Potency	viability change, negative = cytotoxic
CCCOCCC	inactive	
C=CCCCC	inactive	
C=C(C)C1CCC(C)CC1O (centres undefined)	inactive	
CC(C)(C)OC(=O)c1ccccc1C(=O)O	inactive	
COC(=O)C1=C(C)NC(C)=C(C(=O)OCCN(C)Cc2ccccc2)C1c1cccc([N+](=O)[O-])c1 (centres undefined)	inactive	
O=C(OC[C@H]1O[C@@H](OC(=O)c2cc(O)c(O)c(OC(=O)c3cc(O)c(O)c(O)c3)c2)[C@H](OC(=O)c2cc(O)c(O)c(OC(=O)c3cc(O)c(O)c(O)c3)c2)[C@@H](OC(=O)c2cc(O)c(O)c(OC(=O)c3cc(O)c(O)c(O)c3)c2)[C@@H]1OC(=O)c1cc(O)c(O)c(OC(=O)c2cc(O)c(O)c(O)c2)c1)c1cc(O)c(O)c(OC(=O)c2cc(O)c(O)c(O)c2)c1		-4.21% [at 18.9 µM] (inactive)
CCN(CC)c1ccc(C(=C2C=CC(=[N+](CC)CC)C=C2)c2ccc(S(=O)(=O)O)cc2S(=O)(=O)[O-])cc1	27.3 µM (active)	
C[Si](C)(C)C	inactive	
CCN(CCCCOC(=O)c1ccc(OC)c(OC)c1)C(C)Cc1ccc(OC)cc1 (centres undefined)	inactive	
CC1(C)S[C@@H]2[C@H](NC(=O)[C@H](N)c3ccccc3)C(=O)N2[C@H]1C(=O)O	inactive	
On1nnc2ccccc21	inactive	
COC(C(=O)O)c1ccccc1 (centres undefined)	inactive	
O=C(CCOCCOCCOCCOCCC(=O)Nc1c(I)cc(I)c(C(=O)O)c1I)Nc1c(I)cc(I)c(C(=O)O)c1I	inactive	
C/C=C/C=C/C=O	inactive	
O=C1c2ccccc2CCc2ccccc21	inactive	
CC/C(=C(/CC)c1ccc(O)cc1)c1ccc(O)cc1	inactive	
C=CCOCC(O)CCl (centres undefined)	inactive	
CCN(CC)CCOCCOC(=O)C1(c2ccccc2)CCCC1	inactive	
CSSc1ccoc1C	inactive	
CN(C/C=C/c1ccccc1)Cc1cccc2ccccc12	29.8 µM (active)	

Compound	Potency	viability change, negative = cytotoxic
CCCC(C)C(=O)OCC (centres undefined)	inactive	
CCN(Cc1cccc(S(=O)(=O)O)c1)c1ccc(C(=C2C=CC(=[N+](CC)Cc3cccc(S(=O)(=O)O)c3)C=C2)c2ccc(O)cc2S(=O)(=O)[O-])cc1	inactive	
CCCC[P+](C)(CCCC)CCCC	inactive	
CCc1c(C(=O)NN2CCCCC2)nn(-c2ccc(Cl)cc2Cl)c1-c1ccc(Br)cc1	inactive	
CCCCC(CC)COC(=O)CCCCCCCCC(=O)OCC(CC)CCCC (centres undefined)	inactive	
COc1ccc(NC(C)=O)cc1	inactive	
Cc1occc1S	inactive	
O=[N+]([O-])c1cccc(Cl)c1Cl	inactive	
CCCCC(CC)COC(=O)c1ccccc1C(=O)O (centres undefined)	inactive	
Cc1cc(C)c(C)cc1C	inactive	
c1ccc(CNCc2ccccc2)cc1	inactive	
Cc1ccccc1OCC(=O)O	inactive	
CC1=C(CC(=O)O)c2cc(F)ccc2/C1=C\c1ccc(S(C)(=O)=O)cc1	inactive	
CC(=O)c1ccccc1	inactive	
CCCCNC(=O)NCCCC	inactive	
c1c[nH]cn1	inactive	
CNC1(C)C2CCC(C2)C1(C)C (centres undefined)	inactive	
Cc1cc(C)c(C)c(C)c1	inactive	
CC1=CC[C@@]23C[C@@H]1C(C)(C)[C@@H]2CC[C@H]3C	inactive	
